Activity calls are given as the source filed them. Unless noted, how the calls were made is not given here.
Legend:
[1] = test system: Wnt5a (protein binding on small-molecule microarray); assay: Wnt5a binders on small-molecule microarray, primary screen, biophysical, 635/667 nm fluorescence (AID 1142); settings: 635 nm fluorescence, higher = more signal;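 further: fluorescence read at 667 nm with signal to noise per printed feature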
[2] = cell viability in Huh7 cells, primary screen, cytotoxicity control for HCV replication inhibitor project, CellTiter-Glo luminescence, basal, 48 h (AID 1143); settings: Huh7 HCV replicon, higher = more signal, called active from +8 up or from −8 down;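 further: Huh7 hepatoma cells carrying a hepatitis C replication reporter with no stimulus; test concentration not given here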
[3] = P. aeruginosa biofilm formation inhibitors, primary screen, PAO1 strain, BacTiter-Glo luminescence, LB-PBS (AID 1144); settings: 12 h, higher = more signal
[4] = CREB reporter modulators without forskolin, primary screen, cell-based, PC12, CRE-LacZ reporter, unstimulated (AID 1145); settings: no forskolin, luminescence, 4.5 h, higher = more signal, called active from +8 up or from −8 down
[5] = CREB reporter modulators under forskolin, primary screen, cell-based, PC12, CRE-LacZ reporter, forskolin-stimulated (AID 1146); settings: luminescence, 4.5 h, higher = more signal, called active from +8 up or from −8 down;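 further: PC12 cells with 6xCRE LacZ reporter stimulated by forskolin 10 µM; beta-galactosidase reporter signal reflecting CREB driven transcription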
[6] = target: Streptavidin (Streptomyces avidinii) (UniProt P22629); assay: streptavidin binders on small-molecule microarray, primary screen, artefact control for SMM compound annotation, biophysical, 635/667 nm fluorescence (AID 1147); settings: streptavidin binding, higher = more signal;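 further: signal reflects streptavidin binding to arrayed compounds as a control protein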
[7] = small-molecule binders of probe aInhba, primary screen, biochemical, small-molecule microarray, 635/667 nm fluorescence (AID 1148); settings: higher = more signal;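 further: score merges 667nm spot fluorescence with signal-to-noise for antibody binding to printed compounds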
[8] = target: Torsin-1A (Homo sapiens) (UniProt O14656); assay: torsin A binders from cell lysate, primary screen, small-molecule microarray, wild-type, 635/667 nm (AID 1149); settings: COS7 hTOR1A-WT lysate, 635 nm fluorescence, higher = more signal
[9] = target: Torsin-1A (Homo sapiens) (UniProt O14656); assay: small-molecule binders of mutant TOR1A in lysate, primary screen, cell lysate, small-molecule microarray, COS7 lysate, 635/667 nm fluorescence (AID 1150); settings: COS7 hTOR1A mutant lysate, 635 nm fluorescence, higher = more signal;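 further: score pools 667 nm emission and signal to noise measuring lysate protein binding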
[10] = test system: Sonic hedgehog protein (Shh); assay: small-molecule binders of Shh protein, primary screen, biochemical, small-molecule microarray, 635/667 nm fluorescence (AID 1151); settings: small-molecule microarray binding, 635 nm fluorescence; higher = more signal;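 further: Shh protein binding to compounds spotted on small-molecule microarray slides; score combines spot fluorescence intensity with signal-to-noise across triplicate slides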
[11] = E. coli DRC41 culture turbidity changes, primary screen, E. coli filamentation inducer project, strain DRC41, OD650, 48 h (AID 1152);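 further: E. coli MC1000 strain DRC41 lacking acrAB efflux pump and sulA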; settings: E. coli DRC41 (acrAB sulA), higher = more signal, called active from +8 up or from −8 down
[12] = small-molecule binders of probe aLefty1, primary screen, biochemical, small-molecule microarray, 635/667 nm fluorescence (AID 1153); settings: higher = more signal;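 further: score merges spot fluorescence with signal-to-noise ratio from the scanned slide images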
[13] = PSAC antagonists in infected red cells, primary screen, cell-based, P. falciparum Indochina, OD700, 1 h (AID 1154); settings: P. falciparum Indochina infected RBC osmotic lysis, higher = more signal, called active from +8 up or from −8 down
[14] = PSAC antagonists in infected red cells, primary screen, cell-based, P. falciparum Indochina, OD700, 2 h (AID 1155);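 further: lysis reports solute entry through the parasite surface anion channel PSAC; channel blockers reduce lysis of infected cells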; settings: P. falciparum Indochina infected erythrocytes, osmotic lysis OD700; higher = more signal, called active from +8 up or from −8 down
[15] = osmotic lysis modulators in infected erythrocytes, primary screen, PSAC antagonist project, cell-based, P. falciparum Indochina, OD700, 3 h (AID 1156); settings: higher = more signal, called active from +8 up or from −8 down
[16] = PSAC antagonists in infected red cells, primary screen, cell-based, P. falciparum Indochina, OD700, 18 h (AID 1157); settings: P. falciparum Indochina infected erythrocytes, osmotic lysis OD700, 18 h; higher = more signal, called active from +8 up or from −8 down
[17] = modulators of S6 phosphorylation in cells, primary screen, cell-based, A549, cytoblot, luminescence, serum-stimulated (AID 1158); settings: A549 phospho-S6 cytoblot, 5 h, higher = more signal;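 further: serum-stimulated A549 lung adenocarcinoma cells; signal is phosphorylated S6 detected by cytoblot immunostaining with HRP secondary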
[18] = target: NADPH oxidase 2 (Homo sapiens) (UniProt P04839); assay: NOX2-dependent H2O2 signal modulators, primary screen, NOX inhibitor project, cell-based, HEK293-NOX2, PMA-stimulated, Amplex Red fluorescence (AID 1159); settings: 45 min, higher = more signal, called active from +8 up or from −8 down; further: test concentration not given here
[19] = target: NADPH oxidase 4 (Homo sapiens) (UniProt Q9NPH5); assay: NOX4-dependent H2O2 signal modulators, primary screen, NOX inhibitor project, cell-based, HEK293-NOX4, tetracycline-induced, Amplex Red fluorescence (AID 1160); settings: 45 min, higher = more signal, called active from +8 up or from −8 down
[20] = target: NADPH oxidase 5 (Homo sapiens) (UniProt Q96PH1); assay: NOX5-dependent H2O2 signal modulators, primary screen, NOX inhibitor project, cell-based, HEK293-NOX5, Amplex Red fluorescence (AID 1161); settings: HEK293-NOX5, ionomycin, 45 min, higher = more signal
Sequence of NADPH oxidase 5 (Homo sapiens) (Q96PH1 whole entry, looked up): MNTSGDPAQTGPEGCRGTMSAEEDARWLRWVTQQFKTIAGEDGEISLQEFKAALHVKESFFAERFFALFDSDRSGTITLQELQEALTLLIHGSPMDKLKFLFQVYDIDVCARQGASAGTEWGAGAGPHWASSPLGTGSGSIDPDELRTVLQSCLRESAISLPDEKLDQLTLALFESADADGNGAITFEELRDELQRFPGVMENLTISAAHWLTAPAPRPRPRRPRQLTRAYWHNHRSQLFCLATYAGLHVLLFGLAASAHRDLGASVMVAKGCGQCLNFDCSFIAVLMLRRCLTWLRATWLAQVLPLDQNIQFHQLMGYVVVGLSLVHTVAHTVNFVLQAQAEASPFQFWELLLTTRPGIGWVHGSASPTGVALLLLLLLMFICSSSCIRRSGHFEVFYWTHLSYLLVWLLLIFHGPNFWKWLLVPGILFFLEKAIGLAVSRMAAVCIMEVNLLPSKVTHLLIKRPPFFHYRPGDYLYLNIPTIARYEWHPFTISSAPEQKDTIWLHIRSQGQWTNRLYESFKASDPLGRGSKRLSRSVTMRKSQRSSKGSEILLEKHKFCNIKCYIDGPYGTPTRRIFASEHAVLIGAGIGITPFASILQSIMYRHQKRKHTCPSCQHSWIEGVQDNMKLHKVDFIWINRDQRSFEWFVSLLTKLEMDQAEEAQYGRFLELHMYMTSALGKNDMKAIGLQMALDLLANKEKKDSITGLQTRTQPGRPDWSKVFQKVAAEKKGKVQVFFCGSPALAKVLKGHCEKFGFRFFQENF

Sequence of NADPH oxidase 4 (Homo sapiens) (Q9NPH5 whole entry, looked up): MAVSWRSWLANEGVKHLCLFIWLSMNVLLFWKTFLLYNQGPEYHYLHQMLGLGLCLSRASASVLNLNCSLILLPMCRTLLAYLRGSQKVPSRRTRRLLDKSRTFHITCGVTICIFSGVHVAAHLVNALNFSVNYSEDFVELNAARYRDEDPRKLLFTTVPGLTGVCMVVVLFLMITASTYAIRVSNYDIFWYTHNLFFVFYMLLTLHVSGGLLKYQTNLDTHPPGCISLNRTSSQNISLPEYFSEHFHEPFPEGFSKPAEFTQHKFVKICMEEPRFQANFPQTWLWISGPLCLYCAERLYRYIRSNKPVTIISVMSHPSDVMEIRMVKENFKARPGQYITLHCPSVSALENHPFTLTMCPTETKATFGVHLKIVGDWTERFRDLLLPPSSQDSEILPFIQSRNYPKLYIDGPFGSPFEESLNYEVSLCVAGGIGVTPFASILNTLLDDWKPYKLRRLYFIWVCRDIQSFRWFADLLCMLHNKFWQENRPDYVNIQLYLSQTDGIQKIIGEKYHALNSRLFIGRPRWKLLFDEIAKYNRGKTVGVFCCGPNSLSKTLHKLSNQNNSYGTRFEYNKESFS
Sequence of Streptavidin (Streptomyces avidinii) (P22629 whole entry, looked up): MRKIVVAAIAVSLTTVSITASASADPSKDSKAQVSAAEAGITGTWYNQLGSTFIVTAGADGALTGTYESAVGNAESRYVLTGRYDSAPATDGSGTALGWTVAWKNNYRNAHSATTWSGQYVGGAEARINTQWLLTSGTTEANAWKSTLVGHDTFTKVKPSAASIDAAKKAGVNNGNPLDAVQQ
Sequence of NADPH oxidase 2 (Homo sapiens) (P04839 whole entry, looked up): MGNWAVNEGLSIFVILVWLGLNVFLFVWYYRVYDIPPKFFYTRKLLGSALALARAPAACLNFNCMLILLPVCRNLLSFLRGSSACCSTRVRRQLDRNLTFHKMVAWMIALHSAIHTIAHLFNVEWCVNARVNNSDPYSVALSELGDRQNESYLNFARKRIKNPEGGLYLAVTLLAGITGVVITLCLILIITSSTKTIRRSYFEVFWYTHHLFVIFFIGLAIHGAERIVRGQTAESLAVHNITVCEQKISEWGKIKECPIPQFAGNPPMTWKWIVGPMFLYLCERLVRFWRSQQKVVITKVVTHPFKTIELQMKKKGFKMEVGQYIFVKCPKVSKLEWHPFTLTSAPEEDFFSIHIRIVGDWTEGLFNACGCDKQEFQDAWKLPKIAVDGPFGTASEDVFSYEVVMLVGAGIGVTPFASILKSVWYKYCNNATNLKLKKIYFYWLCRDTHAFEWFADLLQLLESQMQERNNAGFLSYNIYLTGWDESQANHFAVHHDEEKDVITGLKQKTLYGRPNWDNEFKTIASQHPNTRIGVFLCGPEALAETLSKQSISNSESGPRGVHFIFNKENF
Sequence of Torsin-1A (Homo sapiens) (O14656 whole entry, looked up): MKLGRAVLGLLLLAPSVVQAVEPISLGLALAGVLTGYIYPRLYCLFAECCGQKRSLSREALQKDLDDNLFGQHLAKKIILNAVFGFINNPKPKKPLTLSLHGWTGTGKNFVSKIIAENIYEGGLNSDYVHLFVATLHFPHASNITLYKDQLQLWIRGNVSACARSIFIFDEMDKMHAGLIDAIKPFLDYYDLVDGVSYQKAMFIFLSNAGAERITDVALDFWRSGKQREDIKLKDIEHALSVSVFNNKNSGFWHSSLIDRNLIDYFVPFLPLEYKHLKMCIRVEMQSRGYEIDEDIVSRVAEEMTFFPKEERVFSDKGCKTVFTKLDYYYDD

SMILES | composite z-score [1] | z-score [2] | z-score [3] | z-score [4] | z-score [5] | composite z-score [6] | composite z-score [7] | composite z-score [8] | composite z-score [9] | composite z-score [10] | z-score [11] | composite z-score [12] | z-score [13] | z-score [14] | z-score [15] | z-score [16] | z-score [17] | z-score [18] | z-score [19] | z-score [20]
NC(=O)NCC#Cc1ccc2c(c1)[C@]1(C(=O)N2)[C@H](c2ccc(OCCO)cc2)N2[C@H](c3ccccc3)[C@H](c3ccccc3)OC(=O)[C@H]2[C@@H]1C(=O)O | -0.129 | -4.1 (inactive) | -0.626 (inactive) | 0.155 (inactive) | -0.719 (inactive) | -0.204 | -0.128 | -0.101 | 0.141 | -0.501 | 0.53 (inactive) | -0.0536 | 2.54 (inactive) | -0.7 (inactive) | 0.623 (inactive) | -1.3 (inactive) | 1.61 | 1.97 (inactive) | 0.325 (inactive) | -0.441
C=CCOC(=O)[C@@H]1[C@H]2C(=O)O[C@H](c3ccccc3)[C@H](c3ccccc3)N2[C@H](c2ccc(OCCOC(=O)[C@H]3C[C@H]4C(=O)NCC(=O)N4[C@H]3c3cccc(OCCO)c3)cc2)[C@@]12C(=O)Nc1ccc(I)cc12 | 0.569 | -0.357 (inactive) | -0.71 (inactive) | -0.264 (inactive) | -0.0891 (inactive) | 0.808 | 0.0228 | 0.724 | 0.702 | 1.88 | -0.27 (inactive) | 0.248 | 1.5 (inactive) | 1.56 (inactive) | 1.06 (inactive) | 1.26 (inactive) | 0.117 | 1.54 (inactive) | 0.436 (inactive) | 1.55
CN1C(=O)C2C(C3CC3)C=C3CN(Cc4cccc(Cl)c4)[C@@H]([C@@H](O)Cc4ccccc4)C3C2C1=O (stereo not given in full) | -0.103 | -1.85 (inactive) | -0.0257 (inactive) | 5.58 (inactive) | 0.349 (inactive) | 0.599 | -0.0221 | 0.667 | 0.342 | 1.78 | 1.14 (inactive) | 0.2 | 8.18 (active) | 1.25 (inactive) | 1.57 (inactive) | 0.918 (inactive) | 0.775 | -0.38 (inactive) | 0.0765 (inactive) | 0.168
CC(C)(C)N1CC=CC23O[C@@H]4C=CCCOC(=O)C4[C@H]2C(=O)N(CCCCCCO)[C@@H]3C1=O (stereo not given in full) | -0.515 | 0.451 (inactive) | 0.595 (inactive) | -0.0899 (inactive) | -0.254 (inactive) | -0.703 | -0.0933 | -1.15 | -1.29 | 0.833 | 0.0094 (inactive) | 0.365 | 0.683 (inactive) | 0.181 (inactive) | 0.639 (inactive) | 0.233 (inactive) | 1.78 | 0.882 (inactive) | -0.0325 (inactive) | 2.08
CC(C)C(O)C1C=CC2C(=O)NC(=O)C2N1Nc1ccccn1 (stereo not given) | 0.122 | 0.813 (inactive) | -0.248 (inactive) | -0.143 (inactive) | 0.219 (inactive) | 0.0669 | -0.0421 | 0.238 | 0.407 | -0.212 | -0.668 (inactive) | 0.134 | -0.292 (inactive) | 0.695 (inactive) | -0.0484 (inactive) | 0.826 (inactive) | -0.846 | -1.22 (inactive) | -1.41 (inactive) | -1.79

— PubChem BioAssay
